Rows were chosen to be rich in hits. Some 15% of all compounds tested hit in one or more screens of this group.
TDP1 cell CPT: DT40-hTDP1 cell growth loss with CPT | chicken DT40 Tdp1-/-;hTDP1 cells + 20 nM CPT, ATP luminescence, 48 h | 420,000 compounds, 12% hits | Potency, µM (series often up to 46.2 µM), inactives show at the top dose activity change, negative = growth inhibition, hits mostly inhibitors; note: nearly all actives have a fitted effect of over 55% in size
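Chicken DT40 Tdp1-/- cells stably complemented with human TDP1 were seeded at 400 cells/well in medium containing 20 nM camptothecin, exposed to pin-transferred compounds, and grown at 37 °C for at least 48 hr. Viability was read as ATP luminescence.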
TDP1 cell noCPT: qHTS for Inhibitors of human tyrosyl-DNA phosphodiesterase 1 (TDP1): qHTS in cells in absence of CPT | AID 686978, 2013 | DT40 Tdp1-/- hTDP1 cells, no CPT, ATP luminescence, 48 h | Potency, µM (top dose mostly 46.2 µM), without a hit: top-dose activity change, negative = growth inhibition, hits mostly inhibitors | 420,000 compounds, 15% hits; note: nearly all actives have a fitted effect of over 55% in size
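DT40 Tdp1-/-;hTDP1 cells, no CPT (DMSO vehicle only), 400 cells/well; compounds pin-transferred; ≥48 hr, 37 °C; CellTiter-Glo 30 min RT dark, luminescence read.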
RORg inh: blocks mouse ROR gamma transcriptional activity; P51450; Drosophila S2 Gal4-RORgamma UAS-luciferase reporter, 20 h; Potency, µM (top dose mostly 53.6 µM), without a hit: at the top dose activity change, negative = inhibition, hits mostly inhibitors; 310,000 compounds, 5.4% hits; note: nearly all actives have a fitted effect of over 60% in size
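Luminescence from a UAS-regulated Photinus luciferase reporter in stably transfected Drosophila Schneider cells is measured; decreased signal marks ROR gamma inhibition. Fusion expression is induced by 700 uM copper sulfate for 20 hr.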
ELG1 DNA repair: inhibitors of ELG1-dependent DNA repair in HEK293T cells; 330,000 compounds, 2.3% hits; HEK293T ELG1-luciferase reporter, luminescence, 16 h; DNA damage induced by 5-fluorouridine; Potency, µM (highest dose often 46.1 µM), for inactives: at the top dose activity change, negative = inhibition, actives largely listed as inhibitors; AID 504467; note: nearly all actives have a fitted effect of over 55% in size
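5-Fluorouridine DNA damage + compound/DMSO, 2,000 cells/well, 16 h, 37 °C/5% CO2. ONE-Glo, 30 min RT, luminescence. Readout = decrease in reporter signal.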
Gal4-VP16 FLuc: inhibits Gal4-VP16 luciferase reporter, ROR gamma counter-screen. Drosophila S2 Gal4-VP16 UAS-luciferase, luminescence, 20 h. Potency, µM (doses to about 53.6 µM), for the others: top-dose activity, negative = inhibition, actives largely listed as inhibitors. 310,000 compounds, 3.5% hits. AID 2546;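 note: Gal4-VP16 expression switched on by copper sulfate through the metallothionein promoter; nearly all actives have a fitted effect of over 50% in size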
ALOX12 inh: inhibitors of human 12S-lipoxygenase ALOX12; P18054; purified 12hLO, xylenol orange hydroperoxide absorbance; Potency, µM (highest dose often 108 µM), inactives show at the highest dose activity change, negative = inhibition, most hits filed as inhibitors; 580,000 compounds, 1.1% hits
Target sequence (P18054 whole entry, looked up): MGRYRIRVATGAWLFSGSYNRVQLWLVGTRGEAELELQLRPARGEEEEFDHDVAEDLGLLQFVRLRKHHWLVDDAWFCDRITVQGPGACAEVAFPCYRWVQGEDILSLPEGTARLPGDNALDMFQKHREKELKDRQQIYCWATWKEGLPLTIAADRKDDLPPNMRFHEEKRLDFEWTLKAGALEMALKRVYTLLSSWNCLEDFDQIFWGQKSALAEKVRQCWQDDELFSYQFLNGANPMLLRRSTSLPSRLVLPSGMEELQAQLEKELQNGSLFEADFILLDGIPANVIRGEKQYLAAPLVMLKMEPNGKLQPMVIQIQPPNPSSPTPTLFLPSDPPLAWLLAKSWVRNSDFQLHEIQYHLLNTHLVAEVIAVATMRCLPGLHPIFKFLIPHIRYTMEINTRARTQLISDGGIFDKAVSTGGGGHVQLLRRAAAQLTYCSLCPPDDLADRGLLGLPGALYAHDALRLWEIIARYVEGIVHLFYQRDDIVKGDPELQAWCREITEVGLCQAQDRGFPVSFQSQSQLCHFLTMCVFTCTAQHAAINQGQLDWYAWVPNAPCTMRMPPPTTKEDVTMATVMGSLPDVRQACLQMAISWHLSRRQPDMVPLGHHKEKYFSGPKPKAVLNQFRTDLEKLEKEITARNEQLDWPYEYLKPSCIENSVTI
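Purified human 12hLO (150 nM final) in 25 mM Hepes, 0.01% Triton X-100, pH 7.0 was preincubated 15 min at room temperature with compound. Then 40 uM arachidonic acid was added, 30 min. Hydroperoxide was read by Fe-XO absorbance ratio 573/405 nm.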
* marks the source's active call; other numbers are inactive results; ? = inconclusive; / = no result shown; ! = not active in a repeat; [ ] = another dose, or the depositor's remark. Calls come from the whole dose curve; as a rule, active = well fitted curve in the direction sought with a large enough effect; inconclusive = small, poorly fitted or top-dose-only effect, or another doubt; inactive = no such curve, though single readings can be large; an effect the other way counts as inactive or inconclusive. % is set by controls: 0 for no effect and ±100 for the full control effect; potency is the fitted concentration of half-maximal effect.

SMILES | TDP1 cell CPT | TDP1 cell noCPT | RORg inh | ELG1 DNA repair | Gal4-VP16 FLuc | ALOX12 inh
CCCN1CCN(C(=O)c2cc(COc3ccc4ncccc4c3)on2)CC1 | 23µM* | 9.2µM* | 13µM* | -27% | 20µM* | -10%
CC(OC(=O)c1ccc(OCC2CCCO2)cc1)C(=O)N(C)Cc1ccccc1 (stereo not drawn) | ? | ? | / | 9% | / | 8%
O=C(O)CCn1ncc2cc(OCC3CCN(C(=O)CC4CC4)CC3)ccc21 | / | / | / | / | / | -17%[176 µM]
Cc1ccc(NC(=S)NC(=O)c2ccc(-c3ccc(Cl)cc3)o2)c(O)c1 | 21µM* | 21µM* | 8% | ? | -2% | ?
CCCCCCCCCCCCCCCC[N+](C)(C)CC | 1µM* | 0.52µM*! | -28% | -22% | -23% | ?
Cc1ccccc1-c1ccc2ncnc(NCCN3CCOCC3)c2c1 | 5.8µM* | 7.3µM* | ? | / | -23% | ?
Cc1c(C(=O)Nc2cccnc2)oc2ccc(Br)cc12 | ? | ? | 45% | ? | -1% | 14%
O=C(CN1CCN(S(=O)(=O)c2ccc(F)cc2)CC1)Nc1ccccc1C(=O)NC1CC1 | -20% | ? | / | -7% | / | 0%
Cc1ccc(S(=O)(=O)N2CCN(C(=O)CCc3ncc(-c4ccccc4Cl)o3)CC2)cc1 | / | / | / | / | / | -19%
O=C(CCl)NN1C(=O)NC(c2ccccc2)(c2ccccc2)C1=O | ? | 21µM* | -26% | ? | -26% | -14%
CC(C)(C)c1ccc(OCCCC(=O)NNC(=O)c2ccccc2O)cc1 | ? | 18µM* | / | 2% | / | ?
CCOc1cc(=O)n2c(c1C(=O)Nc1cc(C)ccc1C)CCCC2 | / | / | / | / | / | 43%
CCCCNC(=O)C1(C)CCCCN1C(=O)c1ccc(F)c(C)c1 (stereo not drawn) | ? | ? | / | / | / | 5%
O=C(O)c1c[nH]c(=S)n1-c1ccc(F)cc1 | -8% | 3% | -22% | 2% | -16% | ?
Cc1ccc(C(=O)CC2(O)C(=O)N(Cc3ccccc3Cl)c3ccccc32)o1 (stereo not drawn) | ? | 10µM* | 34% | -17% | 6% | 357%
Cc1cccc(NC2=NC(=S)N(c3ccc(C(=O)O)cc3)C23CCCCC3)c1 | ? | 6% | 1% | 1% | -5% | 471%
Cc1ccc(C)n1-c1ccc(NC(=O)c2ccccc2)cc1 | ? | ? | 24% | ? | 19% | -18%
COCCCN(CCOC)C(=O)c1cc2ccccc2c(OC)n1 | / | / | / | / | / | -19%
S=c1[nH]nc(-c2ccccc2)c2ccccc12 | -18% | ? | 7.1µM* | -2% | 11µM* | -18%
Cc1cc(C)cc(N2C(N)=NC(N)=NC2c2ccccc2F)c1 (stereo not drawn) | ? | 0.65µM* | 24% | -16% | 2% | 0%
O=C(c1cc2cc(Cl)ccc2[nH]1)N1CCN(C(=O)c2ccco2)CC1 | ? | ? | 20% | 17% | -8% | 45µM*
COc1cc2cc(CN(CCc3ccccc3C)C(=S)NCCCN(C)C)c(=O)[nH]c2cc1OC | ? | 16µM* | -28% | -23% | ? | 1%
CCSc1ncc(Cl)c(C(=O)Nc2nnc(CC(C)C)s2)n1 | / | / | / | / | / | 5%
Cc1ccc(C)c(N2CCN(CCCNC(=O)c3ccc4nc(C(C)C)oc4c3)CC2)c1 | 7.3µM* | 3.7µM* | / | / | / | ?
O=C(Nc1c(NC2CCCC2)c2ccccc2oc1=O)c1ccccc1F | / | / | / | / | / | 46%
CCCCn1nc(C(=O)NCc2ccc(Cl)cc2)c2ccccc2c1=O | / | / | / | / | / | -6%
O=C(Nc1ccccc1)c1ccc(=O)n(Cc2ccc(F)c(F)c2)c1 | -17% | -28% | -1% | -1% | -5% | 5%
